Our source for the inhibition values is PubChem BioAssay AID624377 (The Scripps Research Institute Molecular Screening Center, 2012).

Broadly, the inhibition is the change of the read-out against control, counted positive when it falls.

Out of some 360,000 compounds screened, about 680 (0.19%) were called active. Rule as the data show it: active = inhibition above about 25%; inactive = the rest. The full list was thinned out, with actives kept by preference.

Sequence of Arf-GAP with SH3 domain, ANK repeat and PH domain-containing protein 1 (Homo sapiens) (Q9ULH1 325-724 limits assumed): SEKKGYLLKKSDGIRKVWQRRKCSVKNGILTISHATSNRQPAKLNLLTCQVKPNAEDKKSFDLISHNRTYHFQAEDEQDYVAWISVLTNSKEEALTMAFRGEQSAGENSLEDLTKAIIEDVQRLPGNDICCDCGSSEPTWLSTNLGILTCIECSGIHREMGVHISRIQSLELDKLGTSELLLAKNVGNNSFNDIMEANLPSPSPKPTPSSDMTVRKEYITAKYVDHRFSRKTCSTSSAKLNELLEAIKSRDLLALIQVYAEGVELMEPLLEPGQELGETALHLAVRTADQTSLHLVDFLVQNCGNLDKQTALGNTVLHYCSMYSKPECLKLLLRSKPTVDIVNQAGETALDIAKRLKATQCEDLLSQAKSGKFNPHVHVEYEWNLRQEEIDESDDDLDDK

The experiment addresses Arf-GAP with SH3 domain, ANK repeat and PH domain-containing protein 1 (Homo sapiens) (UniProt Q9ULH1). Briefly: blockers of ASAP1-stimulated ARF1 GTP hydrolysis – biochemical, fluorescence polarization, primary screen (AID 624377).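 Also: 0% = vehicle with enzyme and substrate and 100% = no enzyme.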 The conditions noted are these: GDP FP detection, at 16.5 µM, stronger effect = higher value. (In fluorescence polarisation assays a small probe gives low polarisation when free and higher when bound to something large.)
On to `NC(=O)c1ncn([C@@H]2O[C@H](C(=O)O)[C@@H](O)[C@H]2O)n1`, for which the inhibition was -8.9% (inactive).
For the molecule `Nc1[nH]c(C(=O)c2ccc(Br)cc2)c(-c2ccc3c(c2)OCO3)c1C(=O)NCCc1c[nH]c2ccccc12`, the inhibition is 9.33% (inactive).
Consider `CC(=O)c1ccc(S(=O)(=O)NCC2CCN(C(=O)C(=O)c3cccs3)CC2)cc1`, for which the inhibition is -0.29% (inactive).
`C[C@H]1[C@H](c2ccccc2)Oc2cc(Br)ccc2S(=O)(=O)N1Cc1cccc(F)c1`: the inhibition is -15.2% (inactive).
In the case of `Nc1ncnc2c1ncn2[C@@H]1O[C@H](C(=O)N[C@@H](CCc2ccccc2)C(=O)NCC(=O)N2CCOCC2)[C@@H](O)[C@H]1O`, the inhibition was -8.44% (inactive).
Then `Cc1ccccc1C(=O)N[C@H](C(=O)N1CCC[C@H]1C(=O)NCc1ccccc1)C(C)C`, with -8.79% (inactive); and `Cc1ccc2nc(CN(C)C(=O)[C@@H](Cc3ccccc3)NC(=O)[C@H]3O[C@@H](n4ccc(=O)[nH]c4=O)[C@H](O)[C@@H]3O)[nH]c2c1`, with -16.7% (inactive); and `COC(=O)C1=C(C)N(Cc2ccc(C(F)(F)F)cc2)C(=NCc2ccccc2)NC1c1ccccc1C(F)(F)F` (stereo unspecified), with -2.57% (inactive).
Take `COC(=O)C1=C(C)N(Cc2ccccc2C(F)(F)F)C(=NCC2CC2)NC1c1cccc(Cl)c1` (stereo unspecified): the inhibition was 17.5% (inactive).
As for `O=S(=O)(NCc1ccccc1)c1ccc(S(=O)(=O)N2CCCC2)cc1`, the inhibition is 16.8% (inactive).
In the case of `CC1CCCN(c2cccc3c2S(=O)(=O)N(Cc2ccc(F)cc2)[C@@H](C)[C@H](c2ccccc2)O3)C1` (stereo partly specified), the inhibition was 0.02% (inactive).
Then `O=C(C(=O)N1CCC(CNS(=O)(=O)Cc2ccccc2)CC1)c1cc2ccccc2o1`, with -10.9% (inactive); and `COC(=O)c1ccc(CN2C(=O)[C@]3(OCCC=C[C@H]3C)c3c(Br)cccc32)cc1`, with 8.64% (inactive); and `COc1ccc(/C=N/Nc2ncnc3sc4c(c23)CCCC4)cc1O`, with 27.3% (active).
Turning to `COc1ccc(-n2nnnc2SCC(=O)c2ccc(OC)c(OC)c2)cc1`, the inhibition was 27.3% (active).
In the case of `CC[C@H](NC(=O)[C@H](Cc1ccccc1)NC(=O)[C@H]1O[C@@H](n2cnc3c(=O)[nH]c(N)nc32)[C@H](O)[C@@H]1O)c1ccccc1`, the inhibition was 3.49% (inactive).
Regarding `O=C1[C@@H](c2ccccc2)[C@@H](c2ccccc2)N1c1ccccc1`, the inhibition was -13% (inactive).
With `OCCNc1nc2ccccc2n1-c1ncnc2sc3c(c12)CCC3` the figure was 1.46% (inactive).
Turning to `OC(c1ccccc1)(c1ccccc1)C1CCN(CCCOc2ccc(-c3ccsc3)cc2)CC1`, the inhibition was 13.7% (inactive).
Then `Nc1c(-c2cccc(Cl)c2)cnn1-c1cccc([N+](=O)[O-])c1`, with 3.08% (inactive).
`Brc1ccc(COCCc2cn(Cc3ccccc3)c3ccccc23)cc1`: the inhibition is -1.81% (inactive).
In the case of `CC1(C)OC(=O)C2=C(CC(CCc3ccccc3)OC2c2ccc(Cl)cc2)O1` (stereo unspecified), the inhibition was 0.87% (inactive).
Consider `COCCNC(=S)N(C)[C@H]1C[C@H]2c3[nH]c4ccccc4c3CCN2C[C@H]1[C@H](C)O`, for which the inhibition was 6.89% (inactive).
Consider `CCOC(=O)c1ccc(Nc2cc3ccccc3c(=O)[nH]2)cc1`, for which the inhibition is 29.1% (active).
For `C[C@@H]1ON(C)[C@H]2C[C@H]3c4cc(N5CCOCC5)ccc4CCN3C[C@@H]12`, the inhibition was 11.7% (inactive).
Take `O=c1/c(=C/c2ccc(CNS(=O)(=O)c3ccccc3)o2)sc2n1CCN=2`: the inhibition was 26% (active).
Then `COC(=O)Cc1nnn2c1[C@H](C)[C@@H](OC)c1cc(Br)ccc1-2`, with 8.77% (inactive).
As for `O=C(NCc1ccccc1)[C@@H]1CCCN1C(=O)[C@H]1CCCN1C(=O)c1cccc(Cl)c1`, the inhibition is 5.06% (inactive).
Turning to `O=C1C(Cl)=C(Oc2ccccc2)C(=O)c2ccccc21`, the inhibition was -0.42% (inactive).
For `CCCCCCCCN1C(=O)[C@@H](CC(=O)NCc2ccccc2)C[C@@]2(C(=O)OC)C1=C[C@H](C(C)(C)C)O[C@@H]2C`, the inhibition is 4.65% (inactive).
As for `COC(=O)C1=C(C)N(Cc2ccc(C(F)(F)F)cc2)C(=NCc2ccc(C(F)(F)F)cc2)NC1c1cccc(Cl)c1` (stereo unspecified), the inhibition is 1.4% (inactive).
